Reference: PubChem BioAssay AID2685 (National Center for Advancing Translational Sciences (NCATS), 2010)
In all, about 320,000 compounds went through this assay and about 2,100 (0.66%) were called active. Not shown: some 53% with an inconclusive outcome. Calls follow the shape of the dose curve; as a rule, active = well fitted inhibition curve with a large enough effect in the signal ratio, with a control signal flat (not every such curve was filed as active); inconclusive = small, poorly fitted or top-dose-only effect, or effect the other way, or a change in a side signal; inactive = flat fitted curve, though single readings scatter; the % refers to the signal ratio. What follows is part of a selection rich in actives, with near analogues and random picks from the rest.

experiment: qHTS Assay for Lipid Storage Modulators in Drosophila S3 Cells; conditions: BODIPY lipid droplet fluorescence, 18-24 h, cells fed with added oleic acid; cell number change: measured here: cell count max response; series mostly up to 46.1 µM;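 as to cell number change: cells counted by Cell Tracker Red CMTPX staining in the red channel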; as to lipid storage change, negative = inhibition: % is scaled to controls: 0 for no effect and ±100 for the full control effect
Text: NIH Molecular Libraries Probe Production Centers Network [MLPCN] NIH Chemical Genomics Center [NCGC] MLPCN Grant: 1 R03 MH085686-01 Assay Submitter (PI): Beller, Mathias; Max-Planck-Institut fur Biophysikalische Chemie NCGC Assay Overview: Storing lipids as a reservoir for energy or the anabolism of elementary metabolites is a common feature of probably all cells and is conserved from bacteria to humans. The universal cellular lipid storage organelle is the so-called lipid storage droplet (LD). Although ubiquitous, LDs share a simple structure composed of a hydrophobic core that harbors the storage lipids, which is shielded by a droplet-specific phospholipid monolayer to which proteins are attached. The current model of LD biogenesis involves an incorporation of the lipid core into the membrane leaflets of the endoplasmic reticulum (ER) followed by a subsequent budding-like maturation of a LD, which ultimately pinches off. Once released, LD volume can increase by localized lipogenesis or fusion of existing droplet. Storage lipids are re-mobilized enzymatically by lipase activity. Lipase regulation in the adipocyte is heavily studied and involves multiple components including catecholamine signaling, the LD-associated proteins Perilipin and comparative gene identification (CGI-58) and at least two lipases named hormone sensitive lipase (HSL) and adipocyte triglyceride lipase (ATGL). LD regulation outside of the adipocyte is poorly understood and only few components are known. However, there is an urgent need to learn more about ectopic fat depots as mislocalized storage of lipids, for example in the liver or muscle, is an eminent health problem associated with insulin resistance or the metabolic syndrome. We developed a laser-scanning cytometer assay to enable 1,536-well screening and combined the results of the small molecules screen with an RNAi database based on lipid storage.
Triacsin C (Sigma-Aldrich T-4540), an inhibitor of long-chain fatty acyl CoA synthetase that blocks synthesis of triglycerides, was used as a positive control for lipid under-storage. A total of 23 nL of compound solution of different concentrations were transferred to the assay plates using a Kalypsys pin tool equipped with a 1,536-pin array containing 10-nL slotted pins (FP1S10, 0.457-mm diameter, 50.8 mm long; V&P Scientific). One microliter of oleic acid (400 uM) was added, and the plate was lidded with stainless steel rubber gasket lined lids containing pinholes. […] Fluorescence was detected by excitation of the fluorophores with a 488-nm laser on an Acumen Explorer (TTP Lab Tech). The total intensity in channel 2 (500-530 nm) reflected lipid droplet accumulation. Cells were detected using channel 3 (575-640 nm) with 5-um width and 100-um depth filters. The ratio of the number of objects in PMT channel 2 over the number of objects in PMT channel 3 was also calculated. Percent activity was computed relative to an internal control (100% inhibited lipid droplet deposition due to the presence of 20 uM Triacsin C), which was added to 32 wells/plate.
Potency is read from the fitted curve at half-maximal effect.

Structure (SMILES) | Potency | cell number change [%] | lipid storage change, negative = inhibition
CC(NC(=O)CN(c1ccc(Cl)cc1)S(C)(=O)=O)c1ccccc1 (configuration not stated) | inactive | 17.6 | 
CCCCC(=O)Nc1cccc(-c2nc3ncccc3o2)c1 | inactive | 0.0678 | 
COc1ccccc1CCC(=O)OC(C)C(=O)Nc1c(C)n(C)n(-c2ccccc2)c1=O (configuration not stated) | inactive |  | 
Cc1ccccc1OC(C)C(=O)N1CCC(Cc2ccccc2)CC1 (configuration not stated) | inactive | 12.1 | 
C(=N\n1cnnc1)/c1ccc2c(c1)OCO2 |  | 14.5 | 3.76% [at 9.22 µM] (inactive)
Cc1cc(OCC(=O)NCc2ccncc2)c2c(C)c(C)c(=O)oc2c1 | inactive | 8.73 | 
C[C@@H]1C=CC(=O)O[C@@H]1c1ccc(C(F)(F)F)cc1 | inactive | 9.88 | 
Cc1ccc(N(CC(=O)NC2CCCCC2C)S(=O)(=O)c2c(C)noc2C)cc1 (configuration not stated) | inactive | 1.18 | 
Cc1nnsc1S(=O)c1ccccc1Cl (configuration not stated) | inactive | -9.44 | 
O=C(Nc1cccc(NC(=O)c2ccc(Br)o2)n1)c1ccc(Br)o1 | inactive | -4.87 | 
CCN1CCCC1CNCc1ccc(Cl)cc1Cl (configuration not stated) | 7.31 µM (active) | -167 | 
O=C(CSc1ncnc2sccc12)Nc1ccc(S(=O)(=O)N2CCOCC2)cc1 | 14.6 µM (active) | 4.37 | 
Cn1c2ccccc2c2nnc(SCC(=O)NC3CC3)nc21 | inactive | -0.952 | 
O=C(N/N=C1\CCCCc2ccccc21)c1ccccn1 | inactive | 8.38 | 
C=CCN1CC(=O)N2C(C)c3[nH]c4ccccc4c3C[C@H]2C1=O (some centres not stated) | inactive | 1.11 | 
CC(C)(C)OC(=O)NOCC(=O)N(Cc1ccccc1)CC(O)COc1ccccc1 (configuration not stated) | 7.31 µM (active) | -1.25 | 
O=S(=O)(Nn1cnnc1)c1ccc2ccccc2c1 | inactive | -5.21 | 
CCOC(=O)CN1C(=O)C2(OCCCO2)c2cc(Br)ccc21 | inactive | -7.87 | 
C=Cc1ccc(COC(=O)c2cn(CC)c3nc(C)ccc3c2=O)cc1 | inactive |  | 
CCN(CC)S(=O)(=O)c1ccc2oc(C(=O)NC3CC3)c(C)c2c1 | inactive | -10.9 | 
CCOC(=O)c1cccc(NC(=O)C(NS(=O)(=O)c2ccc3c(c2)CCN3C(C)=O)C(C)C)c1 (configuration not stated) | inactive | 9.06 | 
O=C(CCN1CCCCC1)Nc1cccc(Cl)c1 | 25.9 µM (active) | -28.1 | 

Structure (SMILES) | Potency | cell number change [%] | lipid storage change, negative = inhibition
O=C(CCCN1C(=O)/C(=C\c2cccs2)SC1=S)Nc1cc([N+](=O)[O-])ccc1O | inactive |  | 
O=S(=O)(Nc1ccncc1)c1ccc(Cl)cc1 | 10.3 µM (active) | -14.9 | 
CCOC(=O)c1cc(C)n(-c2ccccc2)c1C | inactive |  | 
Cc1cc(C(=O)Nc2ccncc2)ccc1[N+](=O)[O-] | inactive | -15 | 
COc1ccc(C(=O)NNC(=O)c2cc3cc(OC)ccc3oc2=O)cc1 | inactive | 12.8 | 
COc1cc(C(=O)NCCOc2ccccc2)cc(OC)c1OC | inactive | -10.6 | 
COc1ccc(S(=O)(=O)N(C)CC(=O)NCc2ccc3c(c2)OCO3)cc1 | 2.06 µM (active) | 16.1 | 
O=C(CSc1nnnn1C1CCCC1)NCc1ccc2c(c1)OCO2 | inactive |  | 
CC(=O)N1CCCc2cc(S(=O)(=O)Nc3ccc(C)cc3C)ccc21 | inactive | 19.8 | 
O=C(CN1C(=O)S/C(=C\c2ccccc2)C1=O)NC1CCS(=O)(=O)C1 (configuration not stated) | 20.6 µM (active) |  | 
Cc1ccc(C(=O)N[C@H](C(=O)OCc2cc(=O)n3c(n2)sc2ccccc23)C(C)C)cc1 | inactive | -15.4 | 
CC1(C)Cc2c(c(=S)nc(-c3ccccc3)n2CCOCCO)CO1 | inactive | 4.5 | 
O=C(NCC(F)(F)F)Nc1nnc(C(F)(F)F)s1 | inactive | 0.475 | 
CCN(CC)C1CCS(=O)(=O)C1 (configuration not stated) | inactive | 22.1 | 
COc1ccc(N(C)S(=O)(=O)c2cccc(C(=O)Nc3nc(C)c(C(C)=O)s3)c2)cc1 | 1.16 µM (active) |  | 
CCOc1ccc(S(=O)(=O)NC2CCCC2)cc1 | inactive | 13.5 | 
CC(=O)NC12CC3CC(C1)CC(C(=O)OCC(=O)NC(=O)c1cccn1C)(C3)C2 | inactive | -12.7 | 
CNC(=O)Cn1c(C)cc(=O)c2cccc(C)c21 | inactive | 13.3 | 
COc1ccc(C2=NC(c3ccccc3)CO2)cc1 (configuration not stated) | inactive | -8.42 | 
CN(C)S(=O)(=O)c1cc(NC(=O)COC(=O)CCc2ccccc2)ccc1Cl | inactive | 11.3 | 
CC(C)NC(=O)c1[nH]nc2c1CCc1ccccc1-2 | inactive | -0.945 | 
COc1ccccc1Nc1nnc(SCC(=O)NC2CC2)s1 | inactive | -14.3 | 

Structure (SMILES) | Potency | cell number change [%] | lipid storage change, negative = inhibition
O=C(O)CCn1c2ccccc2c2nc3ccccc3nc21 | inactive | -11.8 | 
O=[N+]([O-])c1ccc(N2CCN(S(=O)(=O)Cc3ccccc3)CC2)cc1N1CCOCC1 | inactive |  | 
CN(Cc1cccc(F)c1)C(=O)c1cc(S(=O)(=O)N2CCOCC2)ccc1N1CCCC1 | inactive | -6.74 | 
OCCN1CCN(c2cc(C(F)(F)F)nc3c(F)cccc23)CC1 | inactive | 16.3 | 
CCCC(=O)Oc1c(S(=O)(=O)c2ccc(C)cc2)c(C)nn1C(C)(C)C | inactive | 23.9 | 
COc1cccc(C(=O)NCc2nnc(SCC(=O)Nc3nccs3)n2-c2cccc(C)c2)c1 | inactive | -7.27 | 
COCCn1nnnc1C(c1ccc(OC)cc1)N1CCN(C(=O)c2ccco2)CC1 (configuration not stated) | inactive | 10.8 | 
O=C(Nc1cccc(O)c1)c1ccccc1 | inactive |  | 
CN(C(=O)c1cccc(NC(=O)c2ccco2)c1)c1ccccc1 | inactive | 8.03 | 
O=C1C2C3C=CC(C3)C2C(=O)N1c1cccc2ccccc12 (configuration not stated) | inactive |  | 
COc1cccc(C(=O)Nc2nnc(S(=O)(=O)N(C)Cc3ccc(F)cc3)s2)c1 | 29.1 µM (active) | -17.9 | 
Nc1nc(CN2CCc3ccccc3C2)nc(Nc2ccccc2)n1 | inactive |  | 
O=C1CCCc2c1cc(C(=O)NCc1ccco1)c(=O)n2-c1ccccc1 | inactive | 1.19 | 
COc1ccc(C2C(C(=O)c3ccc(C)o3)=C(O)C(=O)N2Cc2cccnc2)cc1OC (configuration not stated) | 0.13 µM (active) | 1.8 | 
O=C(CCN1C(=O)/C(=C/c2ccccc2)SC1=S)N[C@@H](CO)Cc1ccccc1 | inactive | -19.2 | 
O=C(NCCCN1CCOCC1)C1(c2ccccc2)CCOCC1 | 3.66 µM (active) | 2.27 | 
Cc1ccccc1NC(=O)/C=C/c1ccc([N+](=O)[O-])s1 | 9.2 µM (active) | -29.7 | 
CC(C)c1ccccc1NC(=O)c1ccc2ncsc2c1 | inactive | 3.81 | 
Cc1ccccc1-c1nnc(SCC(=O)N2CCCC2)o1 | inactive | 9.17 | 
Cc1ccc(C2C(C(=O)c3cc4ccccc4o3)=C(O)C(=O)N2CCN2CCOCC2)cc1 (configuration not stated) | inactive | -0.236 | 
